Hits are enriched below; roughly 10% of the tested compounds scored in any of these assays.
VDR inhibitor – blocks the human vitamin D receptor | P11473 | Potency, µM, without a hit: max response, negative = inhibition, most hits filed as inhibitors | hit rate 0.93% among 400,000 | AID 504847 | VDR-SRC2-3 peptide fluorescence polarization, 2 h; further: potency means the concentration at half of the fitted maximal effect
Target sequence (P11473 whole entry, looked up): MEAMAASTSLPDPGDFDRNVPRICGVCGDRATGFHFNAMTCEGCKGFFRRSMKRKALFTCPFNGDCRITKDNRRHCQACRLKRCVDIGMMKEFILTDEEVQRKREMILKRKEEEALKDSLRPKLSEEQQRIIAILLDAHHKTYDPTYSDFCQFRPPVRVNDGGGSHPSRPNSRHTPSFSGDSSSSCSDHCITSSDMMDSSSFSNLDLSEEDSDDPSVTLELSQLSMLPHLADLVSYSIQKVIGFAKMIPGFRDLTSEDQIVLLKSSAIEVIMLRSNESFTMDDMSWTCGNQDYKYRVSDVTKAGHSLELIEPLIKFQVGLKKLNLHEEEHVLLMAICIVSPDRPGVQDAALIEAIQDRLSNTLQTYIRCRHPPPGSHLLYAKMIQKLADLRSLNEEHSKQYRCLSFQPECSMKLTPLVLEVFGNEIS
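The screen uses fluorescence polarization to detect compounds that interfere with recruitment of the SRC2-3 coactivator peptide to VDR; plates are read after 2 h at room temperature.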
CCT chaperon mod – modulators of cytosolic chaperonin (CCT/TRiC) activity; purified chaperonin ATPase assay, HTRF ADP detection, 30 min; activity change, % (concentration not given with the values), hits read low; hit rate 0.3% among 360,000; in the data active means activity change below about -30%
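TRiC (40 or 20 nM final, by batch activity) in 30 mM Tris pH 7.4, 100 mM KCl, 5 mM MgCl2, 1 mM DTT was treated with compound at 76 uM single dose, then 10 uM ATP, 30 min at 37 °C. ADP was read by HTRF Transcreener.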
G9a inh – inhibitors of human histone lysine methyltransferase G9a. Q96KQ7. G9a H3K9 monomethylation, AlphaScreen, 2 h. Potency, µM (top dose mostly 102 µM), without a hit: at the highest dose activity, negative = inhibition, most hits filed as inhibitors. hit rate 8.8% among 350,000; further: potency means the concentration at half of the fitted maximal effect; nearly all actives have a fitted effect of over 75% in size
Target sequence (Q96KQ7 913-1193 limits assumed): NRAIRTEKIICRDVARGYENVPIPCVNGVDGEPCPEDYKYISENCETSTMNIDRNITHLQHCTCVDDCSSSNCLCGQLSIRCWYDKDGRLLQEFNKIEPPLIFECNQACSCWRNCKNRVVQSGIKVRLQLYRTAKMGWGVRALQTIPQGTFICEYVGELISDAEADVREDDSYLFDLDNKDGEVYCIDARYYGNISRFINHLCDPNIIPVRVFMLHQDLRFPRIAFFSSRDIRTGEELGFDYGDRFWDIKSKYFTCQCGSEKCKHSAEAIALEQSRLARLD
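Compounds were preincubated with 20 nM G9a for 15 min, after which biotinylated H3K9 peptide (500 nM) and SAM (20 uM) started a 2 h room-temperature reaction. Monomethylated product was quantified by antibody-based AlphaScreen chemiluminescence.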
PLK1 PBD block – PLK1 (human) polo-box domain binding inhibition. Potency, µM, for inactives: max response, negative = inhibition, hits mostly inhibitors. Plk1 PBD binding of FITC phosphopeptide, fluorescence polarization. AID 720504. hit rate 2.8% among 360,000. P53350; further: potency means the concentration at half of the fitted maximal effect; series mostly up to about 57 µM; nearly all actives have a fitted effect of over 65% in size
Sfp PPTase inh – blocks B. subtilis Sfp PPTase activity; Biochemical Sfp PPTase activity, qHTS; hit rate 3.5% among 310,000; Potency, µM, for the others: largest response in the series, negative = inhibition, usual class: inhibitors; AID 1490; Q9F4F7;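 further: the enzyme is Sfp with the accession as filed and its product quenches rhodamine fluorescence; potency means the concentration at half of the fitted maximal effect; 0% = enzyme reaction without inhibitor and -100% = no enzyme wells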
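Step 1, compound plus 15 nM Sfp-PPTase, 15 min, room temperature. Step 2, add rhodamine-CoA (5 uM) and BHQ-2-YbbR (12.5 uM). Step 3, read 525/598 nm fluorescence at 0 and 30 min.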
MmCpn inh – inhibitors of Methanococcus maripaludis chaperonin TRiC (MmCpn). purified Mm-Cpn ATPase, ADP Transcreener TR-FRET. Potency, µM (top dose mostly 76.9 µM), inactives show at the highest dose activity, negative = inhibition, actives largely listed as inhibitors. hit rate 0.031% among 330,000. AID 504842; further: potency means the concentration at half of the fitted maximal effect; nearly all actives have a fitted effect of over 80% in size
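ATPase read-out: TR-FRET ADP immunoassay (anti-ADP Eu cryptate vs ADP-d2), ex 320 nm, em 590/665 nm; signal drops as ADP forms. Enzyme 25 nM, ATP 10 uM, 30 min at 37°C after 10 min compound preincubation.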
An asterisk follows results filed as active; ? = inconclusive; . = no result given; [ ] = dose if it differs, or a comment. Unless noted, the call rests on the fitted dose curve; in most records, active means well fitted curve in the direction sought with a large enough effect; inconclusive means small, poorly fitted or top-dose-only effect, or another doubt; inactive means no such curve, though single readings can be large; an effect the other way counts as inactive or inconclusive. Unless noted, on the % scale 0 is the no-effect control and ±100 the full control effect.

SMILES	VDR inhibitor	CCT chaperon mod	G9a inh	PLK1 PBD block	Sfp PPTase inh	MmCpn inh
COC(=O)Cn1c(CN2CCc3ccccc3C2)nc2c1c(=O)n(C)c(=O)n2C	-11%	2	50µM*	-6%	9%	0%
Clc1ccc(/C=C/c2ncc[nH]2)c(Cl)c1	23%	0	9%[12.7 µM]	4%	8%	1%
CCN(CC)CCN(C(=O)c1ccc2ccccc2c1)c1nc2cc3c(cc2s1)OCO3	2%	-24	40µM*	1%	45µM*	-1%
O=S(=O)(NCC(O)COCc1ccco1)c1cccs1 (stereo not given)	-18%	1	-41%[59 µM]	-25%	45µM*	0%
COc1ccccc1-n1c(-c2ccc(NS(C)(=O)=O)cc2)n[nH]c1=S	-2%	-1	3.2µM*	-7%	-12%	-1%
CCC(=O)NC(c1cccs1)c1ccc2cccnc2c1O (stereo not given)	-5%	-1	.	3%	?	2%
Brc1ccc2nc(-c3c[nH]c4ccccc34)cn2c1	10%	-1	50µM*	-5%	-10%	-9%
COc1ccccc1C1/C(=C(/O)c2ccc(C)cc2)C(=O)C(=O)N1CCN1CCOCC1 (stereo not given)	4%	0	28µM*	2%	17%	-1%
CC(=O)Nc1ccc(S(=O)(=O)NCC(=O)NNC(=O)COc2c(C)cccc2C)cc1	8%	-5	.	-5%	.	-1%
CN(C)/C=N/c1nc2nccc(-c3cccc(Cl)c3)n2n1	-25%	-5	3%	27µM*	16%	-15%
COc1ccc(C(=O)[C@H]2[C@H]3C(=O)N(c4ccc(C)cc4)C(=O)[C@H]3C3C=CC=NN32)cc1 (stereo not given in full)	8%	1	.	1%	-9%	-1%
CN1CCN(C(=O)/C(=C/c2ccco2)NC(=O)c2ccccc2)CC1	-7%	-1	-22%	0%	11%	-4%
COc1cc(CNCc2ccco2)ccc1OCc1ccccc1	0%	-3	35µM*	-16%	7%	0%
Cc1ccccc1NC(=O)CSc1nc2c(oc3ccccc32)c(=O)n1Cc1ccco1	-9%	.	-26%[59 µM]	.	.	.
CN1CCN(c2nc(-c3ccccc3O)nc3ccccc23)CC1	22%	0	32µM*	-5%	-2%	0%
O=C(NNc1nc2c(F)cc(F)cc2s1)C1COc2ccccc2O1 (stereo not given)	?	-7	40%	-4%	12%	3%
C/C(CC(=O)Nc1ccc(Cl)cc1C(F)(F)F)=N\NC(N)=S	-10%	-3	12%	-13%	45µM*	0%
O=S(=O)(c1ccc(Cl)cc1)N1CCC(N2CCCCCC2)CC1	-11%	-1	2.5µM*	0%	-2%	1%
COc1ccc(C(=O)CSC#N)cc1OC	?	-2	?	24µM*	-1%	-2%
CCc1ccc(CSc2nccn2-c2ccccc2)cc1	-9%	-1	47%[0.0925 µM]	-4%	-4%	-3%
Cc1ccccc1Cn1c(CN2CCC(C(=O)NCCN(C)C)CC2)cc2ccccc21	14%	.	?	.	.	.
CCOc1ccccc1Oc1nc(C)nc2c1oc1ccccc12	9%	.	14%[59 µM]	.	.	.
CCC(C)NC(=O)c1sc2nc3n(c(=O)c2c1C)CCC3 (stereo not given)	14%	.	-8%[59 µM]	.	.	.
Cc1ccc(C)c(S(=O)(=O)NCC(c2ccco2)S(=O)(=O)c2ccc(F)cc2)c1 (stereo not given)	-4%	.	7%[59 µM]	.	.	.
C/C(=N\NC(=O)Cc1cccn1C)c1ccc2ccccc2c1	-6%	-3	71µM*	-11%	-1%	-1%
SMILES	VDR inhibitor	CCT chaperon mod	G9a inh	PLK1 PBD block	Sfp PPTase inh	MmCpn inh
Cc1ccccc1Nc1sc(C(=O)Nc2cccc(Cl)c2)c(N)c1C(N)=O	-12%	-3	79µM*	9%	-4%	1%
S=C(NCCNC(=S)Nc1ccccc1)Nc1ccccc1	2%	-2	?	10%	16%	0%
O=C(NCc1ccccc1)C1CCCC1	.	.	.	.	6%	-15%
CCOc1ccc(NC(=O)Cn2nnc(C(=O)NCCc3ccccc3)c2N)cc1	-18%	.	-3%[59 µM]	.	.	.
COc1ccc(CC(=O)NNC(=O)CCC(=O)Nc2cc(C)ccc2C)cc1	89µM*	1	.	?	11%	0%
CN(C(=O)COC(=O)c1ccc2c(c1)NC(=O)CS2)C1CCS(=O)(=O)C1 (stereo not given)	-7%	-2	50µM*	-18%	-9%	0%
Cc1ccc(OCC(=O)Nc2ccc3nc(SCCOc4ccccc4)sc3c2)cc1	0%	.	-5%[59 µM]	.	.	.
Cc1cc(C)nc(NCC(O)CNc2ccccc2Cl)n1 (stereo not given)	-4%	1	7.1µM*	0%	-9%	-1%
Cc1ccc(NC(=O)CSc2nnc(-c3nnn(-c4ccc(F)cc4)c3C)o2)cc1Br	-11%	.	35%[59 µM]	.	.	.
Cn1c2ccccc2c2cnn(CC(=O)Nc3ccccc3F)c(=O)c21	0%	.	?	.	.	.
CC(Oc1ccccc1F)C(=O)NCC1(N2CCOCC2)CCCCC1 (stereo not given)	-5%	.	-3%[59 µM]	.	.	.
CC(=O)Nc1ccc(C=NNc2ccc([N+](=O)[O-])cc2S(=O)(=O)Nc2ccccc2C(=O)O)cc1	?	1	.	?	.	1%
Cc1ccc(C)c(Cn2c(=O)cc(C)c3c(C)nn(-c4cccc(F)c4)c32)c1	0%	.	7%[59 µM]	.	.	.
CSc1ccc(CN2CCC(n3nccc3NC(=O)c3ccccc3C)CC2)cc1	-21%	0	-2%	30µM*	13%	0%
S=c1nc(COc2ccccc2)[nH]c2ccccc12	-20%	-2	18µM*	-14%	32µM*	-6%
O=C(CSc1nc2ncccc2[nH]1)NC1CCCC1	-15%	0	22µM*	?	?	1%
COc1cccc(C(=O)NCC2OCCc3ccccc32)c1 (stereo not given)	-11%	.	4%[59 µM]	.	.	.
O=[N+]([O-])c1cccc(CN2CCC(Cc3ccccc3)CC2)c1	11%	-4	35µM*	-2%	0%	2%
Cc1cccc(CNC(=O)c2ccccc2NC(=O)C2=CSCCO2)c1	0%	1	33%	?	5%	0%
Cc1ccc(-n2c(CCc3nc4ccccc4[nH]3)n[nH]c2=S)cc1	-21%	-2	?	-30%	21%	1%
Cc1ccc(S(=O)(=O)c2cn(Cc3ccccc3)c3cc(N4CCCC4)c(F)cc3c2=O)cc1	0%	.	1%[59 µM]	.	.	.
CN(C)CCN1C(=O)C(=O)/C(=C(/O)c2ccc(S(=O)(=O)N3CCOCC3)cc2)C1c1ccc(Br)cc1 (stereo not given)	-24%	0	.	-3%	11%	-5%
Cc1occc1C(=O)Nc1cccc([N+](=O)[O-])c1	22µM*	-2	21%[59 µM]	-19%	8%	-1%

Source: PubChem BioAssay (National Center for Advancing Translational Sciences (NCATS))
